Results published in PubChem BioAssay AID1117319 (Southern Research Institute, 2015).
Several values for one entry are separate records, joined by “and”; a condition that tells them apart may be missing. Equal values may be shown once. Hit rate of the full screen: of about 260,000 compounds, about 1,500 (0.58%) were called active. About 5% were inconclusive and are not listed.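 Rule for the calls: active = inhibition above a set limit at one or more doses, reproduced on every date tested; inconclusive = results disagree between test dates, or hit never tested in dose response; inactive = the rest.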 These entries were drawn from the full list. Potency and affinity values are given separately.

Target: Virion infectivity factor (Human immunodeficiency virus type 1 group M subtype B (isolate BH10)) + Virion infectivity factor (Human immunodeficiency virus type 1 group M subtype B (isolate BRU/LAI)) + Virion infectivity factor (Human immunodeficiency virus type 1 group M subtype B (isolate PCV12)) + Virion infectivity factor (Human immunodeficiency virus type 1 group M subtype B (isolate HXB2)) + DNA dC->dU-editing enzyme APOBEC-3G (Homo sapiens) (UniProt P69720+P69721+P69722+P69723+Q9HC16)
Experiment: inhibitors of Vif binding to APOBEC3G peptide, primary screen, biochemical, TR-FRET, GST-Vif 1-94, biotin-A3G peptide, dose response retest (AID 1117319);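 note: Vif residues 1-94 fused to GST binding biotinylated APOBEC3G peptide 110-148; 0% = full assay without inhibitor and 100% = GST in place of GST-Vif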
Details: hits give high values

inhibition, inactive:
Clc1ccc(OCCCc2nc(-c3cccnc3)no2)c(Cl)c1 21.6%
N#Cc1c(N2CCN(c3ccc(F)cc3)CC2)nc(N)c2c(N)nc3c(c12)CC(=O)N3C1CC1 1.08%
CC(C)c1ccc(-c2nc(N3CCCCC3)[nH]c(=O)c2C#N)cc1 -2.18%
CN(CCC#N)C(=O)COC(=O)c1ccc(Cl)cc1O 6.5%
COc1ccc(-n2nnnc2-c2cnc3cc4c(cc3c2C)OCO4)cc1 2.05%
O=C(Cn1c2c(c(-c3ccccc3Cl)cc1=O)CCC2)NCCCN1CCOCC1 22.2%
CCCCNC(=O)Cn1c2c(c(-c3ccccc3Cl)cc1=O)CCC2 11.2%
CC(=O)c1ccc(NC(=S)N2CCCC(C(F)(F)F)C2)cc1 (stereo not drawn) -3.97%
Cc1ccc(C2C3=C(CCCC3=O)Nc3[nH]c(=S)[nH]c(=O)c32)cc1 (stereo not drawn) 15.3%
COC(=O)C1=C(C)Nc2[nH]c(=S)[nH]c(=O)c2C1c1ccc(O)cc1 (stereo not drawn) -3.71%
COc1ccc(Nc2ccc([N+](=O)[O-])cc2[N+](=O)[O-])cc1 -7.01%
O=C(NC(=O)c1ccccc1)NC1(C(F)(F)F)OCCO1 -4.29%
O=C(NCC1CCCO1)C(c1cccnc1)N(C(=O)Cc1cccs1)c1ccccc1 (stereo not drawn) 28.6%
COc1ccc2c(c1)C(=O)N(c1ccc(C)cc1)C(=O)C2 1.47%
Cc1ccc2c(c1)CC1(CN2C)C(=O)OC(C)(C)OC1=O 24.2%
O=C1NC(=O)C(=CC=Cc2ccccc2)S1 2.69%
CCc1ccc(N2C(=O)C3ON(c4ccccc4)C(c4ccco4)C3C2=O)cc1 (stereo not drawn) -3.31%
Cc1n[nH]c(=O)n1-c1ccc(C(C)C)cc1 -7.48%
CCOC(=O)C1=C(C)N(c2ccc(OCC)cc2)C(=O)/C1=C\c1ccco1 10.7%
CC1=NN(c2ccccc2)C(=O)/C1=C/C=C/c1ccccc1 5.22%
CC(C)c1ccc(CN(C(=O)/C=C/c2ccco2)C2CCS(=O)(=O)C2)cc1 (stereo not drawn) 30.9%
Cc1ccc(CC2S/C(=N/N=C/c3ccco3)NC2=O)cc1 (stereo not drawn) 4.38%
Cc1ccc(N2C(=O)c3n[nH]c(C)c3C2c2ccco2)cc1 (stereo not drawn) -7.3% and 4.08%
COc1ccc2[nH]c(C(=O)Nc3cccc(C)n3)cc2c1 -5.53%
CCOc1cc(C#N)ccc1OCC(=O)N1CCN(C(=O)c2cccs2)CC1 -1.5%
Cc1cccc(C)c1OCC(=O)NCC1CCCO1 (stereo not drawn) -4.95%
CCOCCCNC(=O)/C=C1\Sc2ccccc2N(Cc2ccccc2F)C1=O -8.36%
CCOC(=O)c1ccccc1NS(=O)(=O)c1ccc(S(=O)(=O)N2CCCC2)cc1 2.58%
O=C(NNC(=O)c1cccc(-n2cccc2)c1)c1ccc(F)cc1 16%
O=C(NNC(=O)c1cccc(-n2cccc2)c1)c1ccccc1 7.05%
CN(CC(=O)Nc1cccc(F)c1)C(=O)c1ccc(C(=O)c2ccccc2)cc1 0.25%
Cc1ccc(C)c(NC(=O)CN(C)C(=O)c2cccc(S(=O)(=O)N(C)C)c2)c1 5.71%
COc1ccc(NC(=O)CN(C)C(=O)c2ccc3ccccc3c2)cc1 7.66%
Cc1ccc(C)c(NC(=O)CN(C)C(=O)c2cccc(N3C(=O)CCC3=O)c2)c1 -0.71%
COc1ccc(NC(=O)CN(C)C(=O)c2cccc(Oc3ccccc3)c2)cc1 -4.86%
CN(CC(=O)Nc1cccc(F)c1)C(=O)c1cccc(N2C(=O)CCC2=O)c1 -2.88%
O=C(CCCCn1ccc(=O)[nH]c1=O)Nc1ccc(O)c(C(=O)O)c1 -11.5%
Cc1ccsc1-c1nc(CN(C)C(C2CC2)C2CC2)c(C)o1 4.23%
COc1cc2c(cc1OC)CN(Cc1nc3ccsc3c(=O)[nH]1)CC2 7.56%
COc1ccc(N2CCN(Cc3nc4c(c(=O)[nH]c(=O)n4C)n3CC(C)=O)CC2)cc1 8.98%
Cc1ccc(SCC(=O)Nc2ccc(N3CCOCC3)cc2)cc1C -8.83%
COc1ccc(NC(=O)NNS(=O)(=O)c2ccc(OC)c(OC)c2)c(OC)c1 5.71%
O=C(Nc1ccc(S(=O)(=O)N2CCCCC2)cc1)c1ccccc1Cl 0.17%
Cc1ccc(CSCC(=O)NCc2ccc3c(c2)OCO3)cc1 14.3%
COc1cc2c(cc1OC)CN(C(=O)c1cccc(S(=O)(=O)N3CCc4ccccc43)c1)CC2 8.84%
CN(CC(=O)Nc1ccccc1C(F)(F)F)C(=O)c1cccc(-n2cccc2)c1 6.51%
Cc1ccc(NC(=O)CN(C)C(=O)c2cccc(Br)c2)cc1 -1.1%
O=C(CNC(=O)c1cccc(-n2cccc2)c1)Nc1ccccc1Br 4.99%
CN(CC(=O)Nc1ccccc1Cl)C(=O)c1cccc(-n2cccc2)c1 -0.39%
Cc1cccc(NC(=O)CNC(=O)c2ccc3nc[nH]c3c2)c1C 9.97%
Cc1cccc(C)c1NC(=O)CN(C)C(=O)c1cccc(-n2cccc2)c1 9.97%
CCN(CC(=O)Nc1c(F)cccc1F)C(=O)c1cccc(-n2cnnn2)c1 -3.65%
CCN(CC(=O)Nc1ccc(NC(C)=O)cc1)C(=O)c1cccc(-n2cccc2)c1 16.2%
O=C(CCNS(=O)(=O)c1ccc(F)cc1)N1CCN(c2ncccn2)CC1 -6.24%
Cc1oc2cc3oc(=O)c(CCC(=O)NCCC(=O)O)c(C)c3cc2c1C 2.04%
O=C(O)c1cccc2c1C(=O)c1cc([N+](=O)[O-])cc([N+](=O)[O-])c1-2 6.48%
COc1ccc(C2c3ccsc3CCN2C(=O)NC(C)(C)C)cc1 (stereo not drawn) -4.12%
COCCN(C(=O)COC(=O)CCOc1ccccc1)c1c(N)n(Cc2ccccc2)c(=O)[nH]c1=O 0.29%
COc1ccc(NC(=O)CSc2ncnc3c2cnn3Cc2ccccc2)cc1OC 23.2%
O=C(Nc1cccc2ccccc12)N1CCN(Cc2ccccc2)CC1 20.5%
COC(=O)CSc1nnc(-c2ccccn2)n1N -2.48%
CCOC(=O)N1CCN(CC(=O)Nc2ccc(OC)cc2)CC1 -0.76%
Cc1ccc(C(CC(=O)N2CCCCC2)c2ccccc2)c(O)c1C (stereo not drawn) -1.48%
COc1cc(Cl)c(C)cc1NC(=O)CN1C(=O)C2CCCCC2C1=O (stereo not drawn) -15.8%
O=C(NCC1CCCO1)c1ccc(CS(=O)(=O)c2ccc(Cl)cc2)o1 (stereo not drawn) 0.48%
Cc1ccc(CC(=O)NNC(=O)c2cccs2)cc1C -2.08%
O=c1cc(CO)oc(C(Nc2ccccn2)c2ccc(C(F)(F)F)cc2)c1O (stereo not drawn) 10.8%
COc1ccc(C(Nc2ccccn2)c2oc(CO)cc(=O)c2O)cc1 (stereo not drawn) 20.9%
CN(c1ccccc1)S(=O)(=O)c1ccc(C(=O)NCC2CCCO2)cc1 (stereo not drawn) 6.12%
Cc1ccc2c(c1)n([O-])c1c([n+]2=O)CCCC1 1.62%
O=[n+]1c2c(n([O-])c3cc(F)ccc31)CCCC2 11.7%
O=[n+]1c2c(n([O-])c3cc(Br)ccc31)CCCC2 30%
O=[n+]1c2c(n([O-])c3cc(F)c(N4CCCC4)cc31)CCC2 25.7%
O=[n+]1cc(-c2ccc(Br)cc2)n([O-])c2c1CCC2 3.02%
CCOc1ccc2c(c1)n([O-])c1c([n+]2=O)CCCC1 23.4%
O=[n+]1c2c(n([O-])c3c1CCCC3)CCCC2 3.36%
O=[n+]1c2c(n([O-])c3ccccc31)CCCC2 9.07%
Cc1ccc2oc3nc(C)c(C(=O)O)cc3c(=O)c2c1 3.05%
CCN(CC)CCn1c(=S)[nH]c2cc(C(=O)NCCc3ccc(OC)c(OC)c3)ccc2c1=O -5.2%
S=c1[nH]nc2nnc3ccccc3n12 -8.57%
COCCN1C(=O)c2[nH]nc(-c3ccccc3O)c2C1c1ccc(OC)cc1 (stereo not drawn) 4.2%
CCOC(=O)C1=C(C)N(C)C(=S)NC1c1cc(OC)ccc1OC (stereo not drawn) 29.4%
Cc1ccc(NC(=O)N2CCC(C(=O)Nc3ccc(C)cc3C)CC2)cc1 -2.75%
COC(=O)C1CCN(S(=O)(=O)c2c[nH]c(=O)[nH]c2=O)CC1 -3.67%
CC(C)CN(CC(C)C)S(=O)(=O)N1CCC(C(=O)N2CCc3ccccc3C2)CC1 10.1%
O=C(CSc1ccc2nnc(-c3ccccn3)n2n1)N1CCOCC1 5.93%
CCOC(=O)C=Nc1c(N)n(C)c(=O)n(C)c1=O -1.01%
CCCCSc1c(C)c2cc3c(cc2[nH]c1=O)OCO3 -11.4%
COc1cc(C(=O)NC(=S)NCc2ccco2)cc(OC)c1OC 5.31%
COc1cc(C(=O)NCc2ccco2)cc(OC)c1OC -2.63%
Cc1ccc(/C=C2\CCC3=C2OC(N)=C(C#N)C3c2ccc(C)cc2)cc1 (stereo not drawn) 20.9%
N#CC1=C(N)OC2=C(CC/C2=C\c2ccccc2)C1c1ccccc1 (stereo not drawn) 22.4%
CCOC(=O)N1CCN(C(=O)CN(Cc2ccccc2)S(=O)(=O)c2ccc(OC)c(Cl)c2)CC1 -0.5%
